In the library only some 2.4% were active in any assay of this set; here they are far more common.
Dyrk1A ADPGlo: inhibitors of rat Dyrk1A kinase | Q63470 | ADP-Glo luminescence, NFATc1 peptide | inhibition, % at 12.5 µM | hit rate 0.43% among 310,000
miR122 inh: inhibitors of miR-122 in Huh7 cells; Huh7 miR-122 Renilla luciferase sensor, 48 h; neutral wells = 0, positive control = 100; activation (reporter increase), % at 12.5 µM; hit rate 0.3% among 340,000; AID 602342;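 active means mean replicate activation score at least 90 and every replicate individually at or above 90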;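 further: higher luciferase means less miR-122 activity so hits act as miR-122 inhibitors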
NSD2 inh: inhibitors of human histone methyltransferase NSD2; O96028; NSD2 peptide methylation, AlphaScreen, 120 min; inhibition, % at 12.5 µM; hit rate 0.54% among 310,000; AID 743445
GSIS activator: primary screen for activators of insulin secretion dependent on glucose, INS-1E cells, GLuc reporter luminescence; INS-1E GLuc reporter insulin secretion, 2-3 h; activation, % at 16.6 µM; hit rate 0.61% among 370,000; AID 743287;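 active means lowest replicate activation of at least 40%, so every replicate reaches that level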
MITF TRPM1 HTS: MITF TRPM1 promoter activation in melanoma cells; SK-MEL-5 TRPM1-promoter luciferase, 24 h; % of positive control, neutral wells = 0; activation, % at 12.5 µM; hit rate 0.75% among 300,000;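 active means mean activation of at least 80% with every replicate also reaching 80%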
Wnt act: Wnt/beta-catenin pathway activation; Wnt/beta-catenin reporter cell assay, activator, plate reader; activation, % at 9.35 µM; hit rate 1.2% among 300,000; AID 743398; in the data active means activation above about 30%, passing the limit was not always enough
AlphaScreen art: interferes with AlphaScreen signal, flagging NSD2 false positives; AlphaScreen artifact counterscreen, preloaded methylated H4 peptide; shares compounds with NSD2 inh; AC35, µM (highest dose often 10 µM); hit rate 9.4% among 1,500; call rule not given here
Each line names hits and unclear results; the compound was inactive in the other large screens (follow-up assays come after a bar, where shown). Unless noted, no stated cut-off is given here; in the data, active means inhibition above about 50%; inactive means the rest.

CCCCNC(=O)c1c(N)n(CCCOC)c2nc3ccccc3nc12	NSD2 inh 106.0 (no result: GSIS activator, Wnt act) | AlphaScreen art inactive
COC(=O)[C@@H]1[C@@H](CO)[C@@H]2Cn3c(ccc(-c4cccc(OC)c4)c3=O)[C@H]1N2CC1CC1	none (no result: Dyrk1A ADPGlo, miR122 inh, NSD2 inh, MITF TRPM1 HTS, Wnt act)
CC(C)NC(=O)N1C[C@@H]2C(c3ccccc3)[C@H](C1)N2CC1CC1 (some centres not stated)	none (no result: Dyrk1A ADPGlo, miR122 inh, NSD2 inh, MITF TRPM1 HTS, Wnt act)
CN(C)C(=O)On1c(-c2ccccc2)nc2ccc(Cl)cc21	none (no result: GSIS activator, Wnt act)
CCN1/C(=C/C=C/C2=[N+](CC)c3ccccc3C2(C)C)C(C)(C)c2ccccc21	NSD2 inh 55.0 (no result: Dyrk1A ADPGlo, MITF TRPM1 HTS) | AlphaScreen art inactive
O=C1NC(=O)C(Sc2ccccc2[N+](=O)[O-])C(=O)N1	NSD2 inh 85.4 | AlphaScreen art inactive
CCc1ccc(N2C(=O)NC(=O)C(CCc3ccncc3)(CCc3ccncc3)C2=O)cc1	none (no result: miR122 inh)
Cn1cc(C(=O)OCC(=O)Nc2ccccc2)c2ccccc21	none
O=C(Cc1cccnc1)N1CCCCN2[C@H](CO)[C@@H](c3ccc(/C=C/c4ccccc4)cc3)[C@H]2C1	none (no result: Dyrk1A ADPGlo, NSD2 inh, MITF TRPM1 HTS, Wnt act)
CCC(=NCCCN(CC)CC)c1c(O)n(C2CCCCC2)c(=O)[nH]c1=O	NSD2 inh 51.4 (no result: GSIS activator, Wnt act) | AlphaScreen art inactive
COC(=O)[C@H]1[C@H](CO)[C@H]2Cn3c(ccc(C4=CCCC4)c3=O)[C@@H]1N2CC1CCCC1	none (no result: Dyrk1A ADPGlo, miR122 inh, NSD2 inh, MITF TRPM1 HTS, Wnt act)
Cc1ccc(N2C(=O)NC(=O)/C(=C\C=C\c3ccco3)C2=O)cc1	NSD2 inh 76.2 | AlphaScreen art inactive
CCCC(=O)NC1=C(N2CC2)C(=O)C(NC(=O)CCC)=C(N2CC2)C1=O	NSD2 inh 92.1 (no result: GSIS activator) | AlphaScreen art inactive
O=C(Cc1ccncc1)N1CCCCN2[C@H](CO)[C@H](c3ccc(C#Cc4ccccc4F)cc3)[C@H]2C1	none (no result: Dyrk1A ADPGlo, NSD2 inh, MITF TRPM1 HTS, Wnt act)
COC(=O)[C@H]1[C@H](CO)[C@H]2Cn3c(ccc(-c4ccc(F)cc4)c3=O)[C@@H]1N2Cc1ccccc1	none (no result: Dyrk1A ADPGlo, NSD2 inh, MITF TRPM1 HTS, Wnt act)
COCCN1C(=O)/C(=C/c2c(OC)cc(OC)cc2OC)C(=O)N(c2ccccc2)C1=O	NSD2 inh 51.7 (no result: miR122 inh) | AlphaScreen art inactive
Cc1ccc(N2C(=O)CC(=O)NC2=O)cc1	none
O=C(Cc1ccncc1)N1CCCCN2[C@H](C1)[C@H](c1ccc(C#CC3(O)CCCC3)cc1)[C@@H]2CO	none (no result: Dyrk1A ADPGlo, NSD2 inh, MITF TRPM1 HTS, Wnt act)
COc1ccc(C#Cc2ccc([C@@H]3[C@@H](CO)N4CCCCN(C(=O)Cc5cccnc5)C[C@H]34)cc2)cc1	none (no result: Dyrk1A ADPGlo, NSD2 inh, MITF TRPM1 HTS, Wnt act)
COCCCNC(=O)c1c(NC(=O)c2ccco2)n(Cc2ccccc2)c2nc3ccccc3nc12	NSD2 inh 105.6 (no result: GSIS activator) | AlphaScreen art inactive
O=C(O)[C@@H]1[C@@H](CO)[C@@H]2Cn3c(ccc(-c4ccccc4)c3=O)[C@H]1N2S(=O)(=O)c1ccccc1F	none (no result: Dyrk1A ADPGlo, NSD2 inh, MITF TRPM1 HTS, Wnt act)
COC1C(O)C(C)OC(OC2C(Oc3cccc4c(O)c5c(=O)oc6ccc(C)c7c(=O)oc(c34)c5c67)OC(C)C(O)C2O)C1O (configuration not stated)	NSD2 inh 66.1 | AlphaScreen art inactive
COc1ccc(CC2C(=O)N(c3ccccc3)C(=O)N(c3ccccc3)C2=O)c(OC)c1	none (no result: GSIS activator, MITF TRPM1 HTS, Wnt act)
Nc1c(C(=O)NC2CCCC2)c2nc3ccccc3nc2n1CC1CCCO1 (configuration not stated)	NSD2 inh 81.7 (no result: GSIS activator) | AlphaScreen art inactive
CCOC(=O)c1c(NS(=O)(=O)c2ccccc2)n(CCCOC)c2nc3ccccc3nc12	NSD2 inh 68.2 (no result: miR122 inh, Wnt act) | AlphaScreen art inactive
O=[N+]([O-])c1ccc(N(CCO)CCO)c2c1no[n+]2[O-]	NSD2 inh 134.6 (no result: Dyrk1A ADPGlo, GSIS activator, MITF TRPM1 HTS) | AlphaScreen art inactive
Clc1ccccc1Nc1ncnc(-n2cccc2)n1	NSD2 inh 128.4 (no result: GSIS activator, MITF TRPM1 HTS, Wnt act) | AlphaScreen art inactive
CN1CCN(c2ccc(N)cc2Cl)CC1	NSD2 inh 77.0 | AlphaScreen art inactive
C[C@H]1CN([C@@H](C)CO)C(=O)CCCn2cc(nn2)CO[C@H]1CN(C)C(=O)Oc1cccc2ccccc12	none (no result: Dyrk1A ADPGlo, NSD2 inh, MITF TRPM1 HTS, Wnt act)
COc1ccc(C(CNC(=O)Cc2ccc(Cl)c(Cl)c2)N2CCCCC2)cc1 (configuration not stated)	none
Cc1ccc(N2C(=O)NC(=O)/C(=C/c3ccc(OC(=O)c4cccs4)cc3)C2=O)cc1	NSD2 inh 127.4 (no result: GSIS activator) | AlphaScreen art inactive
Nc1ccc(C2(c3ccc(N)cc3)CN3CCC2CC3)cc1	NSD2 inh 176.4 (no result: Wnt act) | AlphaScreen art inactive
COCCCn1c(N)c(C(=O)OCCOC)c2nc3ccccc3nc21	NSD2 inh 72.6 (no result: GSIS activator, MITF TRPM1 HTS) | AlphaScreen art inactive
Cc1cccc(N=Nc2ccc(N(C)C)cc2)c1	NSD2 inh 50.8, Wnt act 49.3 | AlphaScreen art 8.41µM
O=C(Cc1ccccn1)N1CCCCN2[C@@H](CO)[C@H](c3ccc(C#Cc4ccccc4)cc3)[C@@H]2C1	none (no result: Dyrk1A ADPGlo, NSD2 inh, MITF TRPM1 HTS, Wnt act)
Cc1cccc(S(=O)(=O)N2[C@@H]3Cn4c(ccc(-c5ccncc5)c4=O)[C@H]2[C@@H](C(=O)O)[C@@H]3CO)c1	none (no result: Dyrk1A ADPGlo, NSD2 inh, MITF TRPM1 HTS, Wnt act)

Bioassay records: PubChem, Broad Institute
